This is an account of results in PubChem BioAssay (NCI).

SMILES strings stand for the structures. About 83,000 compounds went through this panel and 20% of them were active in at least one assay; those are over-represented in the sample as a whole.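 How to read the values: 0–100, growth inhibition (40 = 60% inhibited); 0, no net growth; -100 to 0, cell death (-40 = 40% of starting cells died; -100 = all dead).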 A number with no mark means an inactive call. Calls of active or inactive are those of the source. How the source made its calls: active means growth percent below 10; inactive means the rest.

The subject of the first assay is HS 578T breast. Description: NCI-60 one-dose screen, 48 h (100 = growth as untreated, 0 = no growth, -100 = all killed). The note with it: 10 µM unless noted.
Turning to `CCNCc1ccc(O)c2ncccc12`, the growth was 39.9%.

Consider `CC(C)c1ccc(C(=O)Nc2sc3cc(O)ccc3c2C#N)cc1`, for which the growth is 26.6%.

For `CCOC(=O)c1c(NC(=O)CSc2n[nH]c3nc4ccccc4n23)sc(CC)c1C`, the growth is 102%.

Regarding `COc1cccc(/C=C/C(=O)c2cc3c(N)c(C(=O)Nc4cccc(Cl)c4C)sc3nc2C)c1`, the growth is 4.67% (active).

Turning to `Cc1nn(-c2ccccc2)c(N2CCCCC2)c1/C=N/NC(=O)Cn1c(=O)sc2ccccc21`, the growth was 78.7%.

Take `COC(=O)Cc1nc(C#N)c(N(C)C)o1`: the growth is 87.1%.

`N=C(N)c1ccc(-c2ccc(-c3ccc(Cl)cc3Cl)s2)cc1F`: the growth was 9.71% (active).

For `C/C(C=O)=C\c1ccc2c(c1)OCO2`, the growth is 115%.

For `Cc1ccc(/C=C(\C#N)C(=O)Nc2ncc(Cc3cc(Cl)ccc3Cl)s2)o1`, the growth was 13%.

Take `C[C@@H]1CC[C@@]2(OC1)O[C@H]1C[C@H]3[C@@H]4CC=C5C[C@@H](O[C@@H]6O[C@H](CO)[C@@H](O[C@@H]7O[C@@H](CO)[C@H](O)[C@H]7O)[C@H](O)[C@H]6O[C@@H]6O[C@@H](C)[C@H](O)[C@@H](O)[C@H]6O)CC[C@]5(C)[C@H]4CC[C@]3(C)[C@H]1[C@@H]2C`: the growth was -47.9% (active).

For `CCOC(=O)c1cn2ncnc(Oc3ccc(NC(=O)NC4CC4)c(F)c3)c2c1C`, the growth is 103%.

The test system of the next assay is NCI/ADR-RES ovarian. The description is as above. The note with it: 10 µM unless noted.
On to `CC1(C)CC[C@]2(C(=O)N3CCOCC3)CC[C@]3(C)C(=CC[C@@H]4[C@@]5(C)C/C(=C/c6ccncc6)C(=O)C(C)(C)[C@@H]5CC[C@]43C)[C@@H]2C1`, for which the growth was 26.2%.

For the compound `O=C(Nc1cccnc1Nc1ccc(Cl)cc1)c1cn(Cc2ccc(F)cc2)nn1`, the growth is 96.2%.

As for `C=C1C(=O)O[C@H]2[C@H]1CC/C(CNC(=O)c1cc3ccccc3[nH]1)=C\CC[C@@]1(C)O[C@@H]21`, the growth was 22.4%.

`C=CCN=C(N)SCCCCCCSC(N)=NCC=C`: the growth was 104%.

Consider `CNC(=O)c1c(NC(=O)c2ccc(C(C)(C)C)cc2)sc2c(CN(C)C)c(O)ccc12`, for which the growth was 11.4%.

Take `COc1ccc(C/C(C)=C(\c2ccc(O)cc2)c2ccc(OCCN3CCCC3)cc2)cc1`: the growth was 104%.

In the case of `S=c1ssnc1-c1cccs1`, the growth was 97.2%.

Turning to `COc1cc(/C=C/c2cc(/C=C/c3ccc(O)c(OC)c3)n(C(=O)Nc3ccc(F)cc3)n2)ccc1O`, the growth is 27.9%.

With `COc1cc2c3c(n(CCCCNCCCn4c5c(c6cc(OC)c(OC)cc6c4=O)C(=O)c4cc6c(cc4-5)OCO6)c(=O)c2cc1OC)-c1cc2c(cc1C3=O)OCO2`, the growth is 98.6%.

On to `COc1cc(-c2cc(-c3ccc(Nc4ncnc5cc(Cl)ccc45)cc3)nc(N3CCN(C)CC3)n2)cc(OC)c1OC`, for which the growth is 85.3%.

As to `COc1cc(C(=O)/C=C/c2ccc(N3CCN(C)CC3)cc2)cc(OC)c1OC`, the growth was 95.2%.

On to `Cc1ccc2[nH]c(=O)c3c(c2c1)OC(N)=C(C#N)C31C(=O)c2cccc3cccc1c23` (stereo unspecified), for which the growth was 102%.

Consider `Cn1c(=O)c2c(nc(NC3=NS(=O)(=O)c4ccccc43)n2Cc2ccccc2)n(C)c1=O`, for which the growth was 103%.

As to `COc1ccc(C/C(C)=C(/c2ccc(OCCN3CCCCCC3)cc2)c2ccc(OC(=O)NCc3ccccc3)cc2)cc1`, the growth was 86.8%.

For the compound `Cn1cc(-c2csc(-c3cn(C(=O)OC(C)(C)C)c4ccccc34)n2)c2ccnc(Cl)c21`, the growth was 60%.

As for `CCN(C(=O)N1CCN(c2cc3c(cc2F)c(=O)c(C(=O)O)cn3C2CC2)CC1)c1nc(-c2ccc(C)cc2)cs1`, the growth is 2.74% (active).

Regarding `COC(=O)c1nc(-c2ccccc2)oc1S(=O)(=O)N1CCC(C(N)=O)CC1`, the growth is 111%.

Consider `CCCCSCC(=O)c1ccccc1`, for which the growth is 97.9%.

Turning to `Cc1ccc(Nc2nc(-c3ccc(F)cc3)c(C#N)c(=O)n2C)cc1`, the growth is 76.2%.

Turning to `COc1cccc(OC)c1Oc1c(-c2nc3ccccc3s2)c(C)nn1-c1ccccc1`, the growth was 64.7%.

Turning to `Cc1ccccc1CNc1c2ccccc2nc2ccccc12`, the growth was 24.9%.

As for `COc1ccc2nc3ccccc3c(NCc3ccc(F)cc3)c2c1`, the growth was 15.1%.

For the compound `O=C1NC(=O)c2c1c1c3ccccc3[nH]c1c1oc3cc(Br)ccc3c21`, the growth was 77.3%.

Regarding `COc1ccc(-c2nnc(SCC(=O)Nc3ccc(/C(C)=N\O)cc3)n2-c2ccccc2)cc1OC`, the growth was 90.6%.

Turning to `CC1=CCC[C@@H]2C1(C)CC[C@H](C)[C@@]2(C)CC1=CC(=O)C(SC(C)(C)C)=CC1=O` (stereo partly specified), the growth is 84.8%.

With `CCn1cc(CNc2ccc(C(=O)Nc3cc4cc(OC)c(OC)cc4c(C)n3)cc2)c(C)n1`, the growth is 13.4%.

For the compound `CCCCN1C(=O)/C(=c2\sc3n(c2=O)NC2C(N=3)N(CC)C(=O)N2CC)c2ccccc21` (stereo unspecified), the growth was 20.5%.

As to `NC(=O)c1c(NC(=O)c2ccc(Cl)cc2)sc2c1CCC(=O)C2`, the growth was 87.8%.

For `CC1(C)CC[C@]2(C(=O)O)CC[C@]3(C)C(=CC[C@@H]4[C@@]5(C)C[C@@H](Cc6cn([C@@H]7O[C@H](CO)[C@@H](O)[C@H](O)[C@H]7O)nn6)[C@H](O)C(C)(C)[C@@H]5CC[C@]43C)[C@@H]2C1`, the growth is 105%.

For `CCNCc1ccc(O)c2ncccc12`, the growth was 27.3%.

For the compound `CC(C)c1ccc(C(=O)Nc2sc3cc(O)ccc3c2C#N)cc1`, the growth was 11.2%.

For the compound `CCOC(=O)c1c(NC(=O)CSc2n[nH]c3nc4ccccc4n23)sc(CC)c1C`, the growth is 95.2%.

`COc1cccc(/C=C/C(=O)c2cc3c(N)c(C(=O)Nc4cccc(Cl)c4C)sc3nc2C)c1`: the growth was -3.64% (active).

Regarding `Cc1nn(-c2ccccc2)c(N2CCCCC2)c1/C=N/NC(=O)Cn1c(=O)sc2ccccc21`, the growth is 74.9%.

Turning to `COC(=O)Cc1nc(C#N)c(N(C)C)o1`, the growth is 101%.

In the case of `N=C(N)c1ccc(-c2ccc(-c3ccc(Cl)cc3Cl)s2)cc1F`, the growth is 10.1%.

For `C/C(C=O)=C\c1ccc2c(c1)OCO2`, the growth is 107%.

As for `Cc1ccc(/C=C(\C#N)C(=O)Nc2ncc(Cc3cc(Cl)ccc3Cl)s2)o1`, the growth is 52.5%.

On to `C[C@@H]1CC[C@@]2(OC1)O[C@H]1C[C@H]3[C@@H]4CC=C5C[C@@H](O[C@@H]6O[C@H](CO)[C@@H](O[C@@H]7O[C@@H](CO)[C@H](O)[C@H]7O)[C@H](O)[C@H]6O[C@@H]6O[C@@H](C)[C@H](O)[C@@H](O)[C@H]6O)CC[C@]5(C)[C@H]4CC[C@]3(C)[C@H]1[C@@H]2C`, for which the growth is -85.6% (active).

In the case of `CCOC(=O)c1cn2ncnc(Oc3ccc(NC(=O)NC4CC4)c(F)c3)c2c1C`, the growth is 99.3%.
